Compound activity deposited in PubChem by several laboratories.
Sampled rows, rich in hits. Any-hit rate of the full collection: about 9.7%.
M1 ag: agonists of M1 muscarinic receptor; 64,000 tested, 3% active; AID 626; B-score at 10 µM; CHO-M1 cells, Fluo-4 calcium fluorescence, agonist mode; stronger effect = higher value;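 active = fluorescence rise, raw or as B-score row- and column-corrected plate score, outside the 99.7% band of its plate's samples, either direction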
M1 antagonist: M1 muscarinic receptor (rat) antagonism; P08482; AID 628; 64,000 tested, 3.4% active; CHO-M1 cells, Fluo-4 calcium, ACh EC80 antagonist mode; stronger effect = lower value; B-score at 10 µM;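 active = calcium fluorescence response, raw or row-and-column corrected B-score, differing from the plate sample mean either way at a set confidence level, mostly lower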
BAP1 inh: human BAP1 deubiquitinase inhibition; Q92560; recombinant BAP1, Ub-AMC hydrolysis fluorescence kinetic; stronger effect = lower value; AID 436; 72,000 tested, 0.48% active; calls only at 20 µM;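 active = activity remaining at or below 50% of control, provided the compound also passes the data quality filters; inactive = the rest, including low values that fail the filters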;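 note: 100% = DMSO wells rate and 0% = substrate alone blank rate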
Autofluor 339: intrinsic fluorescence of library compounds, ex339/em460 – biochemical, MLSMR library, data from DPM-DC assay, artefact control, profiling panel; fluorescence fold increase at 10 µM; 65,000 tested, 5.5% active; compound autofluorescence, ex339/em460 nm, NADH buffer; stronger effect = higher value; 1 = no-compound wells, NADH background;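 active = at 10 µM, mean starting fluorescence two-fold or more over control wells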;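 note: signal is the first read of a kinetic run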
WNV protease inh: WNV NS2B-NS3 proteinase inhibition; WNV NS2B-NS3 protease, fluorogenic substrate Ex360/Em465; stronger effect = lower value; AID 577; P06935; 65,000 tested, 0.18% active; z-score (test concentration not listed); in the data active = z-score below about -3
Target sequence (P06935 1371-1501 limits assumed): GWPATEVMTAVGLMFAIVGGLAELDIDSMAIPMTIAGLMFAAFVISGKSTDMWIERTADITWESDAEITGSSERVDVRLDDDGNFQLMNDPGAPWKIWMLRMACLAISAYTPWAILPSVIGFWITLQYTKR
Target sequence (P06935 1502-1679 limits assumed): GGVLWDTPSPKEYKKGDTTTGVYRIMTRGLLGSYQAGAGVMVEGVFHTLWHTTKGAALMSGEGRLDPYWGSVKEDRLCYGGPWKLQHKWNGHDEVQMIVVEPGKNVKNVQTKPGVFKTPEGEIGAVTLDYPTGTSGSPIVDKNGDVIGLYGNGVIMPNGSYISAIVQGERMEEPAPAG
Abs 340nm: compound absorbs light at 340 nm; compound absorbance at 340 nm, fold over control; fold change at 10 µM; 65,000 tested, under 10 active; AID 708;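 active = at 10 µM dose, initial 340 nm absorbance at least 2 fold that of control wells; inactive = change under 2 fold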;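 note: initial absorbance extrapolated from kinetic A340 decline of NADH oxidation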
Starred values were filed as active, the others as inactive.

For C[C@H]1CCC[C@H](O)CCCCCc2cc(O)cc(O)c2C(=O)O1 the results were M1 ag -0.13, M1 antagonist 2.4*, BAP1 inh inactive, Autofluor 339 1.1, WNV protease inh -0.42 and Abs 340nm 0.99.
Screening COC(=O)c1ccc(COc2cc(C)cc3oc(=O)c4c(c23)CCCC4)o1 returned M1 ag 1.1, M1 antagonist 0.68, BAP1 inh inactive, Autofluor 339 1.3, WNV protease inh -1.2 and Abs 340nm 1.
`O=C(Nc1ccc(Cl)cc1C(=O)c1ccccc1)c1ccc(Br)cc1` gave BAP1 inh inactive.
For COCCCNC(=O)c1c(NC(=O)c2ccco2)n(Cc2ccccc2)c2nc3ccccc3nc12 the results were M1 ag 1.3, M1 antagonist 0.047, BAP1 inh inactive, Autofluor 339 3.8*, WNV protease inh 0.65 and Abs 340nm 1.1.
Cc1oc2ccc(OC(=O)N(C)C)cc2c1C(=O)OC(C)C was read as M1 ag -1.9, M1 antagonist -0.48, BAP1 inh inactive, Autofluor 339 1, WNV protease inh 0.52 and Abs 340nm 1.
Screening O=C(Nc1ccncc1)c1c(O)c2ccccc2n(Cc2ccccc2)c1=O returned M1 ag 0.05, M1 antagonist -0.36, BAP1 inh inactive, Autofluor 339 1.1, WNV protease inh -0.07 and Abs 340nm 1.
Screening COc1ccc(C(=O)Nc2ccc(Cl)cc2C(=O)c2ccccc2Cl)c(OC)c1 returned BAP1 inh inactive.
`COc1ccccc1-n1c(C=Cc2ccccc2[N+](=O)[O-])nc2ccccc2c1=O` gave BAP1 inh inactive.
`CCOC(=O)[C@]1(C#N)[C@@H]2C=CC(C(C)=O)=CN2[C@@H](C(N)=O)[C@@H]1c1ccsc1` gave M1 ag 26*, M1 antagonist -0.2, BAP1 inh inactive, Autofluor 339 1, WNV protease inh -0.86 and Abs 340nm 1.1.
`Nc1c(C(=O)OCC2CCCO2)c2nc3ccccc3nc2n1Cc1cccs1` (configuration not stated) gave M1 ag 0.16, M1 antagonist 0.38, Autofluor 339 2.1*, WNV protease inh 2.1 and Abs 340nm 1.1.
Screening O=C(Nc1ccc(Br)cc1C(=O)c1ccccc1Cl)c1ccco1 returned BAP1 inh inactive.
`COC(=O)c1cc2c(cn1)[nH]c1ccccc12` gave BAP1 inh active.
O=C(CN1CCOCC1)c1ccc2cc[nH]c2c1 was read as M1 ag 0.46, M1 antagonist 0.41, BAP1 inh inactive, Autofluor 339 2.1*, WNV protease inh 0.32 and Abs 340nm 1.1.
For COc1ccc(CN2C(=O)CC(=O)NC2=O)cc1 the results were M1 ag 1.3, M1 antagonist 0.38, BAP1 inh inactive, Autofluor 339 1.1, WNV protease inh 0.16 and Abs 340nm 0.99.
`CCOC(=O)c1cc2c(cn1)[nH]c1ccccc12` gave M1 ag 0.002, M1 antagonist 0.16, BAP1 inh inactive, Autofluor 339 2.2*, WNV protease inh 0.52 and Abs 340nm 0.98.
For COc1ccc(Cn2c(N)c(C(=O)NCc3ccco3)c3nc4ccccc4nc32)cc1OC the results were M1 ag -0.52, M1 antagonist 0.029, BAP1 inh inactive, Autofluor 339 3.7*, WNV protease inh -0.07 and Abs 340nm 1.
COc1ccc(C2=NCC(=O)N(CC(=O)NCc3ccco3)c3sc4c(c32)CCCC4)cc1OC was read as M1 ag 1.8, M1 antagonist -0.43, BAP1 inh inactive, Autofluor 339 1, WNV protease inh -0.02 and Abs 340nm 1.
For CCOC(=O)c1c(C)n(Cc2ccco2)c2ccc(OC)cc12 the results were M1 ag 0.81, M1 antagonist -0.2, BAP1 inh inactive, Autofluor 339 1.1, WNV protease inh 0.9 and Abs 340nm 1.1.
Screening CC(c1ccc(F)cc1)n1cc(C(=O)NCc2ccc3c(c2)OCO3)nn1 (configuration not stated) returned M1 ag -0.43, M1 antagonist -0.064, Autofluor 339 1.1, WNV protease inh -0.37 and Abs 340nm 1.1.
`CC(C)(C)n1c(O)c(C=Nc2ccc3c(c2)CCC3)c(=O)[nH]c1=O` gave M1 ag -0.2, M1 antagonist -0.018, BAP1 inh inactive, Autofluor 339 2.1*, WNV protease inh -0.34 and Abs 340nm 1.1.
`COc1ccccc1OCCCn1cc(C(=O)c2ccco2)c2ccccc21` gave M1 ag 2.2, M1 antagonist -0.083, Autofluor 339 1, WNV protease inh -0.24 and Abs 340nm 1.
CCCc1[nH]nc2c1C1(C(=O)N(CC(N)=O)c3ccccc31)C(C(=O)OC)=C(N)O2 (configuration not stated) was read as M1 ag 1.8, M1 antagonist 2.3*, BAP1 inh inactive, Autofluor 339 1.1, WNV protease inh 0.5 and Abs 340nm 1.
Screening O=c1cccc2n1CC1CC2CN(c2ncnc3c2cnn3-c2ccc(Cl)cc2)C1 (configuration not stated) returned M1 ag -3.6*, M1 antagonist 0.25, Autofluor 339 1.1, WNV protease inh -0.93 and Abs 340nm 1.1.
CCOC(=O)c1c(N)n(Cc2ccc(OC)cc2)c2nc3ccccc3nc12 was read as M1 ag 0.36, M1 antagonist 0.48, Autofluor 339 3.9*, WNV protease inh -0.76 and Abs 340nm 1.
For COc1cc(C)c(CNCCc2ccccc2OC)cc1C the results were BAP1 inh inactive.
For CCOC(=O)c1c(-c2ccc(OC)cc2)oc2ccc(OC(=O)N(C)C)cc12 the results were M1 ag 0.011, M1 antagonist 0.5, Autofluor 339 3.8*, WNV protease inh 0.31 and Abs 340nm 1.1.
Nc1nn[nH]n1 was read as BAP1 inh inactive.
Screening CC(C)OC(=O)c1c(N)n(Cc2ccco2)c2nc3ccccc3nc12 returned M1 ag 5.2, M1 antagonist -0.65, BAP1 inh inactive, Autofluor 339 2.3*, WNV protease inh 2.6 and Abs 340nm 1.1.
Screening COCCOC(=O)c1c(N)n(Cc2ccc(OC)cc2)c2nc3ccccc3nc12 returned M1 ag -0.1, M1 antagonist -1.5, Autofluor 339 3.9*, WNV protease inh 1.2 and Abs 340nm 1.1.
O=S(=O)(c1ccc(Cl)cc1)N1CN2CCN(C2)C1 was read as M1 ag -0.0089, M1 antagonist 0.86, BAP1 inh inactive, Autofluor 339 1.1, WNV protease inh -4.8* and Abs 340nm 0.99.
For O=C(Nc1ccc(Br)cc1C(=O)c1ccccc1)c1ccc(S(=O)(=O)N2CCOCC2)cc1 the results were BAP1 inh inactive.
CC(=Nc1ccc2c(c1)CCC2)c1c(O)n(C)c(=O)n(C)c1=O was read as M1 ag 0.002, M1 antagonist 0.0088, BAP1 inh inactive, Autofluor 339 1.1, WNV protease inh 0.71 and Abs 340nm 1.1.
For Cc1cc(OCC(=O)Nc2c(C)n(C)n(-c3ccccc3)c2=O)c2c3c(c(=O)oc2c1)CCC3 the results were M1 ag 0.092, M1 antagonist -0.2, BAP1 inh inactive, Autofluor 339 2.1*, WNV protease inh 1.6 and Abs 340nm 1.1.
